The source made the active and inactive calls. The rule behind the calls is not given here.
What follows are compounds tested against Pantothenate synthetase (Mycobacterium tuberculosis (strain ATCC 25618 / H37Rv)) (UniProt P9WIL5) (assay: Coupled enzyme confirmation of inhibitors against recombinant Mtb PanC (AID 375;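 note: 0% = full reaction with vehicle and 100% = no enzyme background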)). Conditions: coupled enzyme assay; at 10 µM, active compounds read high.
Pantothenate synthetase (Mycobacterium tuberculosis (strain ATCC 25618 / H37Rv)), sequence (P9WIL5 whole entry, looked up): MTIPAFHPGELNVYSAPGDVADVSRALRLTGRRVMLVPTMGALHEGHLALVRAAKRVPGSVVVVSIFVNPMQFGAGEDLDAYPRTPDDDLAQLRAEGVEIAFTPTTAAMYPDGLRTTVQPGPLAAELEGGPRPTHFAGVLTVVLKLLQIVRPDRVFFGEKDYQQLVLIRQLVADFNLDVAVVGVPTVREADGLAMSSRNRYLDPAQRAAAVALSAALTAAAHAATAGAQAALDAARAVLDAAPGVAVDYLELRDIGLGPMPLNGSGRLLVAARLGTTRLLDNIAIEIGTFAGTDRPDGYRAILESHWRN

| Compound | inhibition |
| --- | --- |
| Cc1ccccc1NC(=O)C1CC(=O)N(c2ccccc2F)C1 (configuration not stated) | 1% (inactive) |
| Cc1cc(OCC(=O)N2CCOCC2)cc2oc(=O)c3ccccc3c12 | 0% (inactive) |
| Cc1c(O)c(CN2CCCCC2)cc2c3c(c(=O)oc12)CCC3 | 2% (inactive) |
| CCOc1ccc(-c2nnn(CC(=O)N3CCN(c4ccc(F)cc4)CC3)n2)cc1OCC | 0% (inactive) |
| O=C1CC(C(=O)Nc2ccccc2)C2(CCCC2)O1 (configuration not stated) | 2% (inactive) |
| CCOC(=O)c1cc2sccc2n1Cc1ccccc1 | 1% (inactive) |
| O=C(c1ccccc1Cl)N1CCc2ccccc2C1 | 0% (inactive) |
| O=C(c1ccccc1)c1ccncc1 | 10% (inactive) |
| O=C(O)CCn1c(SCc2ccccc2)nc2ccccc21 | 0% (inactive) |
| Cc1cc(C)n2nc3nc(N4CCCCC4)nc(-c4ccco4)c3c2n1 | 25% (inactive) |
| COC(=O)c1ccc(COc2ccc(C3C4=C(CCCC4=O)Nc4onc(C)c43)cc2)cc1 (configuration not stated) | 0% (inactive) |
| CCCc1nc2ccccc2c(=O)n1NC(=O)c1c(O)c2cccc3c2n(c1=O)CCC3 | 0% (inactive) |
| Cn1c(=O)[nH]c(=O)c2c1nc(N(CCO)Cc1ccccc1)n2Cc1ccccc1Cl | 4% (inactive) |
| COc1ccccc1-n1cnnc1SCC(=O)c1ccc[nH]1 | 3% (inactive) |
| O=C1CC(c2cccc(Cl)c2)Cc2nc(N3CCN(c4ccccc4)CC3)ncc21 (configuration not stated) | 0% (inactive) |
| COc1ccc(N(CC(=O)Nc2ccc3c(c2)OCO3)S(=O)(=O)c2c(C)nn(C)c2C)cc1 | 0% (inactive) |
| COc1ccc2c(c1)CCc1cc(C(=O)N3CCN(c4ccc(N5CCOCC5)nn4)CC3)sc1-2 | 2% (inactive) |

— PubChem BioAssay
